Bioassay records: PubChem BioAssay, National Center for Advancing Translational Sciences (NCATS)
Most compounds without a hit are left out; they make up all but 3.4% or so of the library.
IMPase inh = membrane-permeable compound that blocks inositol monophosphatase. P97697. CHO-M1 cells, IP1 accumulation, HTRF TR-FRET ratio. inhibition (IP1 accumulation), % at 46.1 µM. 120,000 tested, under 10 active. AID 901; active means well fitted curve in the direction sought with a large enough effect in the signal ratio, not every such curve was filed as active; inconclusive means small, poorly fitted or top-dose-only effect, or a change in a side signal; inactive means no such curve, though single readings can be large or run the other way; the % refers to the signal ratio;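 further: cells stimulated with carbachol in lithium chloride buffer; plate controls were DMSO basal wells for no effect and reference inhibitor wells for full effect; higher means more IMPase inhibition seen as more IP1 and lower FRET ratio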
Target sequence (P97697 whole entry, looked up): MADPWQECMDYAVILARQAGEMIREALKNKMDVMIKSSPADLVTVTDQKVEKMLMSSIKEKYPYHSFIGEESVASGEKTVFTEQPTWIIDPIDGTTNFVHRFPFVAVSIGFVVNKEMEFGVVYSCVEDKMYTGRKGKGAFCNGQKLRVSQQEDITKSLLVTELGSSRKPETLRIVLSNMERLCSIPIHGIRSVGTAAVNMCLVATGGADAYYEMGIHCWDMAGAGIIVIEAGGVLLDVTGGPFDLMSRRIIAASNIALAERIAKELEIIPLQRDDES
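Carbachol-driven Gq signalling in CHO-M1 cells (2000/well) generates IP1. Compounds that block IMPase raise IP1 and so reduce the FRET signal from Eu-anti-IP1 and d2-IP1 after a 10 min room-temperature lysis.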
NPSR antag = antagonists of human neuropeptide S receptor cAMP signaling | Q6W5P4 | CHO-NPSR cells, cAMP TR-FRET, antagonist mode | Potency, µM (highest dose often 38.3 µM), for the others: at the top dose activity change, negative = inhibition, usual class: inhibitors | 220,000 compounds, 1% hits | AID 1461; further: potency means the concentration at half of the fitted maximal effect; on the % scale 0 is the no-effect control and ±100 the full control effect; nearly all actives have a fitted effect of over 50% in size
PNC inhibitor = blocks assembly of the perinucleolar compartment | PC3M PTB-GFP, PNC prevalence imaging, 16 h; stronger effect = lower value | 140,000 compounds, 3.1% hits | activity change (PNC), negative = inhibition, % at 10 µM;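 active means readout at or below -70, meaning at least 70% loss of cells showing the perinucleolar compartment, a nuclear body marking cancer cells; inconclusive means readout between -30 and a set limit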;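 further: plate controls were DMSO wells for no effect and camptothecin positive control wells for full effect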
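Read-out is percentage of cells bearing a perinucleolar compartment, from automated 20x imaging of fixed, Hoechst-stained PC3M PTB-GFP cells. Cells were seeded 4 h, then exposed 16 h to compound (23 nl of library stock) in duplicate plates.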
HTT aggregate = mutant huntingtin aggregation inhibition. PC12 HttQ103-GFP aggregates, Acumen cytometry, 40 h. Potency, µM (top dose mostly 46.1 µM), inactives show top-dose activity change, negative = inhibition, usual class: inhibitors. 220,000 compounds, 1.1% hits. AID 1688; further: potency means the concentration at half of the fitted maximal effect; on the % scale 0 is the no-effect control and ±100 the full control effect; nearly all actives have a fitted effect of over 60% in size
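Using laser scanning cytometry, GFP-positive aggregates were counted after lysis of PC12 cells induced with 100 nM tebufenozide to express HTT exon 1 Q103–GFP. Compounds were tested in titration.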
HTT cytoprotect = protects HTT-Q103 PC12 cells, measured by ATP; PC12 HTT-Q103 induced, cytoprotection, ATP luminescence, 40 h; Potency, µM (titrated, usually from 56.4 µM), for inactives: cytoprotection (ATP increase), most hits filed as activators; 230,000 compounds, 0.14% hits; AID 1471; further: potency means the concentration at half of the fitted maximal effect; % of control where 0% means no effect; nearly all actives have a fitted effect of over 45% in size
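Stable PC12 Q103-GFP cells in serum-supplemented, phenol red-free DMEM; induction by tebufenozide at 100 nM final; compound dose series; cell viability quantified luminescently from ATP.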
IMPase Li cell = IMPase inhibition in cells with lithium potentiation; 210,000 compounds, 0.35% hits; CHO-M1 cells, IP1 TR-FRET (IP-One), carbachol + lithium; Potency, µM (highest dose often 59.4 µM), for the others: at the top dose activity, negative = IMPase inhibition, most hits filed as inhibitors;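 further: IP1 builds up when IMPase is blocked and the TR-FRET signal falls; potency means the concentration at half of the fitted maximal effect; plate controls were basal vehicle for no effect and high inhibitor control for full effect; nearly all actives have a fitted effect of over 50% in size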
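Lithium-sensitised IP1 accumulation assay; M1-expressing CHO cells treated 30 min at 37C with compound. Competitive antibody detection by time-resolved FRET followed a 10 min room-temperature lysis step.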
An asterisk follows results filed as active; ! = not active in a repeat; [ ] = remark or other dose. Unless noted, the call rests on the fitted dose curve; in most records, active means well fitted curve in the direction sought with a large enough effect; inconclusive means small, poorly fitted or top-dose-only effect, or another doubt; inactive means no such curve, though single readings can be large; an effect the other way counts as inactive or inconclusive.

`O=C(c1ccco1)n1nc(-c2ccc(Cl)cc2)nc1NCc1ccc(F)cc1` gave IMPase inh -5.
For Cc1ccsc1C(=O)NC(C)c1ccc2c(c1)OCO2 (stereo not drawn) the results were IMPase inh 0, NPSR antag -2%, PNC inhibitor -119*, HTT aggregate -13%, HTT cytoprotect 0%[10 µM] and IMPase Li cell 23%.
`COCc1nnc(NC(=O)c2ccc(S(=O)(=O)N3CCCc4ccccc43)cc2)o1` gave NPSR antag -4%, HTT aggregate inconclusive, HTT cytoprotect -134% and IMPase Li cell -2%.
Screening N/C(=N\N=C\c1ccc(Cl)cc1)N/N=C/c1ccc(Cl)cc1 returned HTT aggregate -16% and HTT cytoprotect -71%.
Screening CC(NC(=O)C1CC12CCC2)c1ccccc1 (stereo not drawn) returned NPSR antag 12%, PNC inhibitor -12, HTT aggregate -7%, HTT cytoprotect 3%[10 µM] and IMPase Li cell 3%.
Screening CC(=O)N1CCc2cc(S(=O)(=O)NC3CCCc4ccccc43)ccc21 (stereo not drawn) returned IMPase inh -11, NPSR antag -9%[46.1 µM], PNC inhibitor 44, HTT aggregate 7.1µM*, HTT cytoprotect 38%[10 µM] and IMPase Li cell 14%.
CCC(Sc1nnnn1-c1ccccc1)C(=O)Nc1nc2ccccc2s1 (stereo not drawn) was read as IMPase inh 5, NPSR antag -17%[46.1 µM], PNC inhibitor -100*, HTT aggregate inconclusive, HTT cytoprotect 1%[10 µM] and IMPase Li cell 14%.
Screening O=C(Nc1nnc(CC(=O)N2CCCC2)s1)c1cnccn1 returned HTT cytoprotect -14%[10 µM].
Screening COC(=O)C1(C(=O)OC)C[C@@H]2CON=C2[C@H]1c1ccccc1 returned HTT cytoprotect 20µM*! and IMPase Li cell 13%.
Screening O=C(O)/C=C\C(=O)Nc1ccccc1C#Cc1ccccc1 returned IMPase inh 14, NPSR antag -2%[46.1 µM], PNC inhibitor -27, HTT aggregate 19%, HTT cytoprotect 9%[10 µM] and IMPase Li cell -3%.
Screening CCOC(=O)CSc1nc2cc3c(cc2cc1C#N)OCCO3 returned NPSR antag inconclusive, HTT aggregate -9%[9.22 µM], HTT cytoprotect 2%[10 µM] and IMPase Li cell -29%.
`CC1(C)COC(c2ccc(F)c([N+](=O)[O-])c2)=N1` gave IMPase inh 2, NPSR antag 17%[46.1 µM], PNC inhibitor -14, HTT aggregate 35µM*, HTT cytoprotect 17%[10 µM] and IMPase Li cell -28%.
O=C(CCNS(=O)(=O)c1cccc2nsnc12)NC1CCN(Cc2ccccc2)CC1 was read as IMPase inh 13, NPSR antag -3%[46.1 µM], PNC inhibitor -112*, HTT aggregate -6%, HTT cytoprotect 8%[10 µM] and IMPase Li cell 10%.
`CC1CCN(C(=O)Cn2cc(C#N)c3ccccc32)CC1` gave IMPase inh 4, NPSR antag -4%[46.1 µM], PNC inhibitor -6, HTT aggregate -16%, HTT cytoprotect 13%[1.9 µM] and IMPase Li cell 7%.
Cc1ccc(-c2cc(C(F)F)n3ncc(C(=O)N4CCCc5ccccc54)c3n2)cc1 was read as IMPase inh 10, NPSR antag -13%[46.1 µM], PNC inhibitor -100*, HTT aggregate -14%, HTT cytoprotect -2%[10 µM] and IMPase Li cell 19%.
For Cc1ccc(C(=O)N2NC(c3ccc(F)cc3)C3C(=O)N(c4ccc(C)c(C)c4)C(=O)C32)cc1 (stereo not drawn) the results were NPSR antag -5%, PNC inhibitor -90*, HTT aggregate -3% and IMPase Li cell 1%.
Screening CCN(c1ccc(NS(=O)(=O)c2cc(Cl)ccc2Cl)cc1)C(C)C returned NPSR antag -53%, PNC inhibitor 33, HTT aggregate 10µM*, HTT cytoprotect 1%[10 µM] and IMPase Li cell 23%.
